This is an account of results in PubChem BioAssay (NCI).

“And” between values parts separate entries of the source, which are not always exact repeats. Identical values can stand only once. The panel holds about 83,000 compounds, 20% with a hit somewhere; the sample as a whole holds those more often.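 Each cell line was grown in a 96-well plate and treated with one concentration of compound for 48 hours. Values below 10 were considered active.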 A number with no mark means an inactive call. The source made the active and inactive calls.

Some test systems named below: SR leukemia; RPMI-8226 leukemia; OVCAR-5 ovarian; OVCAR-4 ovarian; SK-OV-3 ovarian; IGROV1 ovarian; OVCAR-3 ovarian; HS 578T breast; NCI/ADR-RES ovarian.
Holding throughout (assay): NCI-60 one-dose screen, 48 h (100 = growth as untreated, 0 = no growth, -100 = all killed)
For another test, the system named is OVCAR-8 ovarian. The settings on record: 10 µM.

Consider `S=P(N1CC1)(N1CC1)N1CC1`, for which the growth in the test on SR leukemia (10 µM) is 35.4%; in the test with SR leukemia (100 µM) it was 22.6%; in the test with RPMI-8226 leukemia (10 µM), 99.2% and 136%; with RPMI-8226 leukemia (100 µM), 51.4%; in the test with OVCAR-8 ovarian it was 110% and 80.7%; in the test on OVCAR-5 ovarian (10 µM), 108% and 77.1%. Besides, the growth in the test on OVCAR-5 ovarian (100 µM) is 64.7%; in the test with OVCAR-4 ovarian (10 µM), 116% and 90.4%; in the test on OVCAR-4 ovarian (100 µM), 87.9%; in the test on SK-OV-3 ovarian (10 µM), 110% and 108%; in the test with SK-OV-3 ovarian (100 µM) it was 67.2%; in the test on IGROV1 ovarian (10 µM) it was 101% and 78.2%. For the same molecule, the growth is 70.7% in the test with IGROV1 ovarian (100 µM); 118% and 106% in the test on OVCAR-3 ovarian (10 µM); 69.8% with OVCAR-3 ovarian (100 µM); 113% and 126% with HS 578T breast (10 µM); 66% in the test on HS 578T breast (100 µM); 107% and 88.6% in the test with NCI/ADR-RES ovarian (10 µM). Also, the growth in the test with NCI/ADR-RES ovarian (100 µM) is 40.3%.

In the case of `COc1cccc(C(c2cc3c(cc2O)OCO3)N2CCOCC2)c1OC` (stereo not drawn), the growth was 89.5% in the test on SR leukemia (10 µM); 105% with RPMI-8226 leukemia (10 µM); 99.2% in the test with OVCAR-8 ovarian; 104% in the test on OVCAR-5 ovarian (10 µM); 99.5% with OVCAR-4 ovarian (10 µM); 101% with SK-OV-3 ovarian (10 µM). Further, the growth in the test with IGROV1 ovarian (10 µM) was 101%; in the test with OVCAR-3 ovarian (10 µM) it was 111%; with HS 578T breast (10 µM) it was 95.5%; in the test on NCI/ADR-RES ovarian (10 µM), 104%.

`CN(CC(=O)O)c1ccc(/C=C/c2ccnc3ccccc23)cc1`: the growth in the test on RPMI-8226 leukemia (10 µM) was 70.4%; in the test with OVCAR-8 ovarian, 80%; in the test with OVCAR-5 ovarian (10 µM) it was 123%; with OVCAR-4 ovarian (10 µM), 86.2%; in the test on SK-OV-3 ovarian (10 µM) it was 91.3%; with IGROV1 ovarian (10 µM), 77.4%. In addition, the growth with OVCAR-3 ovarian (10 µM) is 90.4%; in the test with HS 578T breast (10 µM) it was 84.6%; in the test on NCI/ADR-RES ovarian (10 µM), 89.3%.

For the molecule `Cc1cc(Cl)ccc1NC(=O)/C(Cl)=C1/Sc2ccccc2NC1=O`, the growth is 100% in the test on SR leukemia (10 µM); 69.4% in the test with RPMI-8226 leukemia (10 µM); 93.5% in the test on OVCAR-5 ovarian (10 µM); 89.8% with OVCAR-4 ovarian (10 µM); 103% with SK-OV-3 ovarian (10 µM); 68.7% with IGROV1 ovarian (10 µM). The results for the growth in the test on OVCAR-3 ovarian (10 µM), with HS 578T breast (10 µM) and in the test with NCI/ADR-RES ovarian (10 µM) were 95.4%, 122% and 87.6%, respectively.

With `CC1CCC2(C(=O)O)CCC3(C)C(=CCC4C5(C)CC(O)C(O)C(C)(CO)C5C(O)CC43C)C2C1C` (stereo not drawn), the growth with SR leukemia (10 µM) was 105%; in the test with RPMI-8226 leukemia (10 µM) it was 128%; in the test with OVCAR-5 ovarian (10 µM) it was 188%; in the test with OVCAR-4 ovarian (10 µM), 114%; in the test with SK-OV-3 ovarian (10 µM), 103%; in the test with IGROV1 ovarian (10 µM), 92.8%. Also, the growth in the test with OVCAR-3 ovarian (10 µM) was 118%; with NCI/ADR-RES ovarian (10 µM), 99.4%.

Turning to `COc1ccc2oc(-c3ccc(Cl)cc3)c(N3CCN(C)CC3)c2c1`, the growth with RPMI-8226 leukemia (10 µM) is -10.3% (active); in the test with OVCAR-8 ovarian it was 31.8%; in the test with OVCAR-5 ovarian (10 µM) it was 2.8% (active); in the test with OVCAR-4 ovarian (10 µM) it was 78.2%; with SK-OV-3 ovarian (10 µM), 55.1%; in the test on IGROV1 ovarian (10 µM), -87.5% (active). Moreover, the growth with OVCAR-3 ovarian (10 µM) was 1.93% (active); in the test with HS 578T breast (10 µM), 28.3%; in the test with NCI/ADR-RES ovarian (10 µM), -10.9% (active).

As for `C=C1N(C)c2ccc(Cl)cc2C1(C)C`, the growth in the test with RPMI-8226 leukemia (10 µM) was -13.2% (active); in the test with OVCAR-8 ovarian, 67.9%; with OVCAR-5 ovarian (10 µM), 82.9%; in the test with OVCAR-4 ovarian (10 µM), 60.7%; in the test on SK-OV-3 ovarian (10 µM), 82%; with OVCAR-3 ovarian (10 µM) it was 42.9%. The growth with HS 578T breast (10 µM) was 49.8%; in the test with NCI/ADR-RES ovarian (10 µM), 95.8%.

On to `O=[N+]([O-])c1cc(S(=O)(=O)Nc2ccccc2)ccc1Cl`, for which the growth was 88.4% with RPMI-8226 leukemia (10 µM); 91.5% in the test on OVCAR-8 ovarian; 101% with OVCAR-5 ovarian (10 µM); 97% with OVCAR-4 ovarian (10 µM); 96.3% with SK-OV-3 ovarian (10 µM); 96.1% with IGROV1 ovarian (10 µM). In addition, the figures for the growth with OVCAR-3 ovarian (10 µM), with HS 578T breast (10 µM) and in the test on NCI/ADR-RES ovarian (10 µM) were 106%, 101% and 99.6%, respectively.

For the molecule `COc1ccc(N)c2c1C(=O)c1ccccc1C2=O`, the growth in the test with RPMI-8226 leukemia (10 µM) is 88.9%; in the test with OVCAR-8 ovarian, 95.7%; in the test with OVCAR-5 ovarian (10 µM) it was 103%; in the test with OVCAR-4 ovarian (10 µM), 109%; with SK-OV-3 ovarian (10 µM), 89.4%; with IGROV1 ovarian (10 µM), 88.7%. Besides, the figures for the growth in the test with OVCAR-3 ovarian (10 µM), with HS 578T breast (10 µM) and in the test on NCI/ADR-RES ovarian (10 µM) were 115%, 107% and 110%, respectively.

For the molecule `Cc1c(-c2ccccc2)[nH]c2ccccc12`, the growth in the test on SR leukemia (10 µM) was 102%; in the test with RPMI-8226 leukemia (10 µM), 88.3%; with OVCAR-8 ovarian it was 105%; in the test with OVCAR-5 ovarian (10 µM), 99%; in the test with OVCAR-4 ovarian (10 µM), 96.7%; in the test with IGROV1 ovarian (10 µM) it was 103%. In addition, the figures for the growth in the test on OVCAR-3 ovarian (10 µM), with HS 578T breast (10 µM) and with NCI/ADR-RES ovarian (10 µM) were 105%, 102% and 105%, respectively.

Consider `CN(C)CCNc1cccc2sc3ccc(O)cc3c(=O)c12`, for which the growth in the test on RPMI-8226 leukemia (10 µM) was 73.4%; with OVCAR-8 ovarian it was 36%; in the test on OVCAR-5 ovarian (10 µM), 78.8%; in the test on OVCAR-4 ovarian (10 µM), 52.8%; in the test on SK-OV-3 ovarian (10 µM), 51.1%; with IGROV1 ovarian (10 µM) it was 50.1%. For the same molecule, the growth with OVCAR-3 ovarian (10 µM) is 41.8%; with HS 578T breast (10 µM), 69.4%; in the test on NCI/ADR-RES ovarian (10 µM) it was 45%.
